Bioassay records from PubChem BioAssay.
Hits are enriched below; roughly 1.4% of the tested compounds scored in any of these assays.
bovine MsrA act = activators of bovine methionine sulfoxide reductase A. purified bovine MsrA, absorbance read-out. activation, % at 10.6 µM. 360,000 compounds, 0.3% hits. AID 602163; in the data active = activation above about 7.5%;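 also: 0% = vehicle and 100% = reference activator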
MsrA inh = inhibitors of bovine MsrA; purified bovine MsrA, absorbance read-out; inhibition, % at 15.5 µM; 360,000 compounds, 0.75% hits; AID 651718;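 also: 0% = vehicle wells with enzyme and 100% = reference inhibitor wells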
pCIP destab = p/CIP protein destabilization; F442A p/CIP-EGFP cells, EGFP fluorescence, 16 h; decrease of EGFP signal, % at 10 µM; AID 1984; 290,000 compounds, 0.01% hits;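 active = EGFP signal decrease of at least 30% at 10 µM or well 3 SD below plate mean, unless failing retest; inactive = the rest, including hits failing retest or dose response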
14-3-3 Bad PPI = disrupts binding of bovine 14-3-3 zeta to phospho-Bad peptide | TR-FRET 14-3-3zeta/Dy647-pBad peptide displacement, 1 h | inhibition, % at 21.7 µM | 220,000 compounds, 0.71% hits | AID 781;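 active = inhibition above about 70%, limit read from the data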;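 also: 0% = full 14-3-3 plus peptide FRET controls and 100% = background without 14-3-3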
MsrA inh confirm = bovine MsrA inhibition, confirmed; purified bovine MsrA, absorbance read-out; AID 651822; shares compounds with MsrA inh; 2,300 compounds, 41% hits; inhibition, % at 15.5 µM;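 also: coupled to thioredoxin reductase with NADPH and selenocystamine and DMSO as substrate; 0% = vehicle only and 100% = full effect of reference inhibitor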
Active calls of the source: *; . = no result given. Rule as the data show it, unless noted: active = inhibition above about 4.5%; inactive = the rest.

SMILES	bovine MsrA act	MsrA inh	pCIP destab	14-3-3 Bad PPI	MsrA inh confirm
O=C(c1cnc2sccn2c1=O)N1CCc2ccccc2C1	-4	4.8*	-8	-7	4
CCNC(=O)N1CCN(c2ccc(N3CCN(C(=O)NCC)[C@@H](C)C3)c(C)c2)[C@H](C)C1	.	2	.	.	.
COc1ccc(/C=N/N2C(=N)SCC2=O)cc1	-3	6.3*	1	2	4
COc1ccc(C(=O)N2CCN(c3cnn(-c4ccccc4)c(=O)c3Cl)CC2)cc1	-5	4.7*	3	-4	1
NC1=NC(=O)/C(=C/c2cn(CCC(=O)O)nc2-c2ccc(F)cc2)S1	-6	5.0*	0	-4	3
CCN(CC)S(=O)(=O)c1ccc(N=Cc2c(C)c(C#N)c(=O)n(C)c2O)cc1	-2	5.1*	7	5	7.3*
Cc1c(C=N)c(O)n(C)c(=O)c1C#N	-6	5.2*	0	-3	6.6*
O=C(O)c1cccc(NC2=C(n3nnc4ccccc43)C(=O)c3ccccc3C2=O)c1	0	32*	-8	2	28*
CCN(CC)c1ccc(C(=O)c2ccccc2C(=O)O)c(O)c1	-4	4.7*	5	-3	4.8*
CC(=O)Oc1ccc(/C=N/NC2=NS(=O)(=O)c3ccccc32)cc1	-2	3	-8	.	.
O=C(NN=Cc1ccc2c(c1)OCO2)c1ccccc1	-10	4	.	.	.
O=C(O)c1ccc(N/N=C/c2ccc3nccnc3c2)cc1	-8	4.8*	-12	-3	3
COC(=O)CSc1nn(-c2ccc(F)cc2)c(=S)s1	-2	5.2*	10	1	2
Cc1cccc(S(=O)C(c2ccccc2)c2ccccc2)c1 (stereo not drawn)	-6	0	.	.	.
Cc1ccc(Cl)cc1N1CCN(C(=O)CNC(=O)c2ccc(Br)o2)CC1	-2	1	.	.	.
CCn1cc(/C=C(\NC(=O)c2ccccc2F)C(=O)NCCN2CCOCC2)c2ccccc21	-5	5.3*	-7	.	3
CCN(CC)CCOc1ncnc2c1oc1ccccc12	-3	-1	-4	4	.
c1ccc(Cc2ccc(OCCn3cncn3)cc2)cc1	-2	-1	0	-1	.
O=C1N/C(=N\N=C\c2cccs2)SC1Cc1ccc(Cl)c(Cl)c1 (stereo not drawn)	-5	1	16	1	.
COCCCNC(=S)N/N=C/c1ccc2c(c1)OCO2	-4	5.5*	1	-8	4.9*
Oc1[nH]c2ccc(Br)cc2c1N=NC(=S)Nc1ccc(F)cc1	-2	1	-10	12	.
Cc1ccc(NC(=O)Cn2c(O)c(N=NC(N)=O)c3ccccc32)cc1	-7	2	-5	-6	.
Cc1ccsc1CN(C(=O)c1ccc([N+](=O)[O-])cc1)C1CCS(=O)(=O)C1 (stereo not drawn)	-4	1	-6	.	.
COc1ccc(/C=N/Nc2cc(=O)n(C)c(=O)n2C)cc1OC	-8	4.7*	0	-3	4.7*
CCOC(=O)c1sc(N)c(C(N)=O)c1C	-4	4.9*	-2	-4	0
SMILES	bovine MsrA act	MsrA inh	pCIP destab	14-3-3 Bad PPI	MsrA inh confirm
COc1ccc2nc(Nc3nc4cc5c(cc4s3)OCO5)sc2c1	-7	4.8*	-4	0	3
Nc1[nH]c(C(=O)c2ccccc2)c(-c2ccc3c(c2)OCO3)c1C(=O)NCCc1c[nH]c2ccccc12	.	1	.	.	.
O=C(N/N=C/c1ccnc2ccccc12)c1ccccc1O	-1	5.6*	5	.	4
Cc1ccccc1-c1cc2c(nn1)-c1ccccc1C2=O	2	5.9*	59	.	0
O=C(CN1C(=O)S/C(=C/C=C/c2ccccc2)C1=O)Nc1ccc(C(=O)O)cc1	-4	5.3*	7	-6	5.8*
CC(=O)OCC(=O)Nc1ccc(N=Nc2ccccc2)cc1	-6	5.9*	2	11	4
O=C(COc1ccc([N+](=O)[O-])cc1)Nc1cccc2nsnc12	-9	0	-2	.	.
CN(Cc1ccccc1F)C(=O)c1ccc(NC(=O)CC2SC(N3CCCCC3)=NC2=O)cc1 (stereo not drawn)	-2	0	.	.	.
O=C(Nc1ccc(O)c(-c2nc3ccccc3s2)c1)c1cccs1	3	4	-2	-20	.
Nc1c(OS(=O)(=O)c2ccccc2)cccc1OS(=O)(=O)c1ccccc1	-11	2	.	.	.
CC(=O)c1ccc(N2CCN(C(=O)C(=O)c3cn(CC(=O)N4CCOCC4)c4ccccc34)CC2)cc1	-5	6.8*	.	.	5.6*
CCN1CCN(Cc2nnc(-c3ccc(C)cc3)o2)CC1	-4	0	12	.	.
COc1ccc(NS(=O)(=O)c2cccc(C(=O)NN=Cc3cc(Br)c(O)c(Br)c3)c2)cc1	-6	5.7*	.	.	4.9*
Cc1ccc2nc(NC(=O)c3ccco3)sc2c1	-5	2	-4	3	.
CN(C)c1ccc(/C=N/Nc2ccc(-n3ccnc3)nn2)cc1	-7	6.0*	-8	19	3
Cc1cc(CN2CCN(c3ncc(Cc4ccccc4)cn3)CC2)cc(C)c1O	.	1	.	.	.
COCCCNC(=O)[C@H]1O[C@@H](n2cnc3c(=O)[nH]c(N)nc32)[C@H](O)[C@@H]1O	.	0	.	.	.
COc1cc(/C=N/NC(=S)Nc2cccc(C(=O)O)c2)ccc1O	-6	5.1*	11	0	5.6*
O=C(O)c1ccc(N/N=C/c2ccncc2)cc1	-6	5.7*	-6	.	4
O=C(O)c1ccc(N/N=C/c2c[nH]c3ccccc23)cc1	-5	5.6*	-10	.	6.1*
Cc1cc2c(cc1C)NC(c1cccnc1)C1=C(CC(C)(C)CC1=O)N2 (stereo not drawn)	-6	4	12	-13	.
COc1ccc2cc3cc(C(=O)NCc4ccco4)oc3nc2c1	-3	4.8*	-11	7	2
O=C1c2ccccc2C(=O)c2c1ccc(O)c2O	-2	1	.	.	.
COC(=O)[C@]12C[C@H](CC(=O)N3CCCC3)C(=O)N(Cc3ccccc3)C1=C[C@H](C(C)(C)C)O[C@@H]2C	.	0	.	.	.
CCN(c1ccccc1)S(=O)(=O)c1nnc(NC(=O)c2ccco2)s1	-8	5.9*	-6	.	5.3*
SMILES	bovine MsrA act	MsrA inh	pCIP destab	14-3-3 Bad PPI	MsrA inh confirm
O=C(Nc1c(-c2ccccc2)nc2ccccn12)c1ccccc1	-5	2	0	.	.
Cc1nc(C)c(C(=O)N/N=C/c2c[nH]c3ccccc23)s1	-2	.	-4	9	.
Cc1nc2ccccc2c(=O)n1/N=C/c1cccs1	-4	0	8	-6	.
NC(=S)N/N=C/c1c[nH]c2ccccc12	-1	6.5*	1	-5	3
CCCCCCn1ccc(=N)cc1	-1	0	-39	4	.
COc1cc(/C=N\Nc2nc3ccccc3o2)cc(OC)c1OC	-4	5.2*	-18	5	3
CC(=C/C(=O)O)/C=C/c1ccc(Cl)o1	-5	1	-8	-4	.
CC1(C)CC(NCc2ccccc2)=CC(=S)N1	1	.	.	.	.
O=C(NCCCN1CCOCC1)c1ccc(/C=C2\Oc3ccccc3N(Cc3ccccc3F)C2=O)cc1	0	1	-1	.	.
